Results from the supplement of paper PMC8728848.
The entries come from a sample that favours the strongest signals as a whole.

What was measured:
Test in all cases: glycan array binding signal (z-score within array); higher = stronger binding
Conditions in all cases: glycan notation: IUPAC condensed, linker removed
Fuc(a1-2)Gal(b1-3)GlcNAc = biological target: Fuc(a1-2)Gal(b1-3)GlcNAc
Procedure, shortened: (§1)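 The binding signal is a Z-score computed within each array and averaged over linkers. Arrays of the same protein sequence at different concentrations or buffers were also averaged together. Data originate from 3228 arrays in the Consortium for Functional Glycomics database, kept only where the protein sequence was available.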

[1] = biological target: Fuc(a1-2)[GalNAc(a1-3)]Gal(b1-3)GlcNAc
Procedure, shortened: as §1

[2] = biological target: Fuc(a1-3)[GalNAc(b1-4)]GlcNAc
Procedure, shortened: as §1

Gal(a1-4)Gal(b1-4)Glc = biological target: Gal(a1-4)Gal(b1-4)Glc
Procedure, shortened: as §1

Gal(a1-4)GlcNAc = biological target: Gal(a1-4)GlcNAc
Procedure, shortened: as §1

[3] = biological target: Gal(b1-3)GlcNAc(b1-3)Gal(b1-4)GlcNAc
Procedure, shortened: as §1

[4] = biological target: Gal(b1-3)[Fuc(a1-4)]GlcNAc(b1-3)Gal(b1-3)[Fuc(a1-4)]GlcNAc
Procedure, shortened: as §1

[5] = biological target: Gal(b1-4)GlcNAc(a1-6)Gal(b1-4)GlcNAc
Procedure, shortened: as §1

Gal3S(b1-4)Glc = biological target: Gal3S(b1-4)Glc
Procedure, shortened: as §1

Gal4S(b1-4)GlcNAc = biological target: Gal4S(b1-4)GlcNAc
Procedure, shortened: as §1

GalNAc(a1-3)GalNAc = biological target: GalNAc(a1-3)GalNAc
Procedure, shortened: as §1

Glc(a1-6)Glc(a1-6)Glc = biological target: Glc(a1-6)Glc(a1-6)Glc
Procedure, shortened: as §1

GlcA(b1-3)GlcNAc = biological target: GlcA(b1-3)GlcNAc
Procedure, shortened: as §1

[6] = biological target: GlcNAc(b1-2)Gal(b1-3)GalNAc
Procedure, shortened: as §1

GlcNAc(b1-3)Gal = biological target: GlcNAc(b1-3)Gal
Procedure, shortened: as §1

[7] = biological target: GlcNAc(b1-4)Gal(b1-4)GlcNAc
Procedure, shortened: as §1

[8] = biological target: GlcNAc(b1-4)[GlcNAc(b1-6)]GalNAc
Procedure, shortened: as §1

GlcNAc3Prop(b1-4)GlcNAc = biological target: GlcNAc3Prop(b1-4)GlcNAc
Procedure, shortened: as §1

Man(a1-3)[Man(a1-6)]Man = biological target: Man(a1-3)[Man(a1-6)]Man
Procedure, shortened: as §1

[9] = biological target: Man(a1-3)[Man(a1-6)]Man(a1-6)[Man(a1-2)Man(a1-3)]Man(b1-4)GlcNAc(b1-4)GlcNAc
Procedure, shortened: as §1

[10] = biological target: Neu5Ac(a2-3)Gal(b1-3)GlcNAc6S
Procedure, shortened: as §1

[11] = biological target: Neu5Ac(a2-3)Gal(b1-3)[Fuc(a1-4)]GlcNAc(b1-3)Gal(b1-4)[Fuc(a1-3)]GlcNAc
Procedure, shortened: as §1

[12] = biological target: Neu5Ac(a2-3)Gal(b1-4)[Fuc(a1-3)]GlcNAc(b1-6)[Gal(b1-3)]GalNAc
Procedure, shortened: as §1

[13] = biological target: Neu5Ac(a2-6)Gal(b1-4)GlcNAc(b1-2)Man(a1-3)[GlcNAc(b1-2)Man(a1-6)]Man(b1-4)GlcNAc(b1-4)GlcNAc
Procedure, shortened: as §1

[14] = biological target: Neu5Ac(a2-6)Gal(b1-4)GlcNAc(b1-2)Man(a1-3)[Neu5Ac(a2-6)Gal(b1-4)GlcNAc(b1-2)Man(a1-6)]Man(b1-4)GlcNAc(b1-4)GlcNAc
Procedure, shortened: as §1

[15] = biological target: Neu5Ac(a2-6)Gal(b1-4)GlcNAc(b1-2)Man(a1-6)[Gal(b1-4)GlcNAc(b1-2)Man(a1-3)]Man(b1-4)GlcNAc(b1-4)GlcNAc
Procedure, shortened: as §1

[16] = biological target: Neu5Ac(a2-6)Gal(b1-4)GlcNAc(b1-3)Gal(b1-4)[Fuc(a1-3)]GlcNAc(b1-3)Gal(b1-4)[Fuc(a1-3)]GlcNAc
Procedure, shortened: as §1

[17] = biological target: Neu5Ac(a2-8)Neu5Ac(a2-8)Neu5Ac(a2-3)Gal(b1-4)Glc
Procedure, shortened: as §1

Glc(a1-4)Glc = biological target: Glc(a1-4)Glc
Procedure, shortened: as §1

[18] = biological target: GlcNAc(b1-2)[GlcNAc(b1-4)]Man(a1-3)[GlcNAc(b1-4)][GlcNAc(b1-2)[GlcNAc(b1-6)]Man(a1-6)]Man(b1-4)GlcNAc(b1-4)GlcNAc
Procedure, shortened: as §1

[19] = biological target: GlcNAc(b1-3)Gal(b1-4)GlcNAc(b1-3)Gal(b1-4)GlcNAc(b1-2)Man(a1-3)[GlcNAc(b1-3)Gal(b1-4)GlcNAc(b1-3)Gal(b1-4)GlcNAc(b1-2)Man(a1-6)]Man(b1-4)GlcNAc(b1-4)[Fuc(a1-6)]GlcNAc
Procedure, shortened: as §1

[20] = biological target: GlcNAc(b1-3)Gal(b1-4)GlcNAc(b1-6)[Gal(b1-3)]GalNAc
Procedure, shortened: as §1

GlcNAc(b1-3)Man = biological target: GlcNAc(b1-3)Man
Procedure, shortened: as §1

Kdn(a2-3)Gal(b1-4)Glc = biological target: Kdn(a2-3)Gal(b1-4)Glc
Procedure, shortened: as §1

[21] = biological target: Man(a1-2)Man(a1-3)[Man(a1-2)Man(a1-6)]Man
Procedure, shortened: as §1

[22] = biological target: Neu5Ac(a2-3)Gal(b1-3)GlcNAc(b1-3)GalNAc
Procedure, shortened: as §1

[23] = biological target: Neu5Ac(a2-6)Gal(b1-4)GlcNAc(b1-2)Man(a1-3)Man(b1-4)GlcNAc(b1-4)GlcNAc
Procedure, shortened: as §1

[24] = biological target: Neu5Ac(a2-8)Neu5Ac(a2-3)Gal(b1-3)GalNAc(b1-4)[Neu5Ac(a2-8)Neu5Ac(a2-3)]Gal(b1-4)Glc
Procedure, shortened: as §1

[25] = biological target: Neu5Ac(a2-8)Neu5Ac(a2-3)[Gal(b1-3)GalNAc(b1-4)]Gal(b1-4)Glc
Procedure, shortened: as §1

Neu5Gc(a2-3)Gal(b1-4)Glc = biological target: Neu5Gc(a2-3)Gal(b1-4)Glc
Procedure, shortened: as §1

| Binder | glycan array binding signal (z-score) (Fuc(a1-2)Gal(b1-3)GlcNAc) | glycan array binding signal (z-score) [1] | glycan array binding signal (z-score) [2] | glycan array binding signal (z-score) (Gal(a1-4)Gal(b1-4)Glc) | glycan array binding signal (z-score) (Gal(a1-4)GlcNAc) | glycan array binding signal (z-score) [3] | glycan array binding signal (z-score) [4] | glycan array binding signal (z-score) [5] | glycan array binding signal (z-score) (Gal3S(b1-4)Glc) | glycan array binding signal (z-score) (Gal4S(b1-4)GlcNAc) | glycan array binding signal (z-score) (GalNAc(a1-3)GalNAc) | glycan array binding signal (z-score) (Glc(a1-6)Glc(a1-6)Glc) | glycan array binding signal (z-score) (GlcA(b1-3)GlcNAc) | glycan array binding signal (z-score) [6] | glycan array binding signal (z-score) (GlcNAc(b1-3)Gal) | glycan array binding signal (z-score) [7] | glycan array binding signal (z-score) [8] | glycan array binding signal (z-score) (GlcNAc3Prop(b1-4)GlcNAc) | glycan array binding signal (z-score) (Man(a1-3)[Man(a1-6)]Man) | glycan array binding signal (z-score) [9] | glycan array binding signal (z-score) [10] | glycan array binding signal (z-score) [11] | glycan array binding signal (z-score) [12] | glycan array binding signal (z-score) [13] | glycan array binding signal (z-score) [14] | glycan array binding signal (z-score) [15] | glycan array binding signal (z-score) [16] | glycan array binding signal (z-score) [17] | glycan array binding signal (z-score) (Glc(a1-4)Glc) | glycan array binding signal (z-score) [18] | glycan array binding signal (z-score) [19] | glycan array binding signal (z-score) [20] | glycan array binding signal (z-score) (GlcNAc(b1-3)Man) | glycan array binding signal (z-score) (Kdn(a2-3)Gal(b1-4)Glc) | glycan array binding signal (z-score) [21] | glycan array binding signal (z-score) [22] | glycan array binding signal (z-score) [23] | glycan array binding signal (z-score) [24] | glycan array binding signal (z-score) [25] | glycan array binding signal (z-score) (Neu5Gc(a2-3)Gal(b1-4)Glc) |
| --- | --- | --- | --- | --- | --- | --- | --- | --- | --- | --- | --- | --- | --- | --- | --- | --- | --- | --- | --- | --- | --- | --- | --- | --- | --- | --- | --- | --- | --- | --- | --- | --- | --- | --- | --- | --- | --- | --- | --- | --- |
| Regenerating Gene I (Homo sapiens), P05451 (protein) MAQTSSYFMLISCLMFLSQSQGQEAQTELPQARISCPEGTNAYRSYCYYFNEDRETWVDADLYCQNMNSGNLVSVLTQAEGAFVASLIKESGTDDFNVWIGLHDPKKNRRWHWSSGSLVSYKSWGIGAPSSVNPGYCVSLTSSTGFQKWKDVPCEDKFSFVCKFKN | 0.417 | -0.479 | 0.315 | 3.58 | 0.102 | -0.537 | -0.396 | 0.071 | 0.272 | 0.291 | -0.588 | -0.118 | 0.836 | -0.206 | -0.215 | 2.18 | 1.91 | -0.533 | 7.74 | -0.594 | -0.09 | 5.84 | -0.128 | -0.412 | -0.473 | -0.33 | -0.304 | -0.596 | – | – | – | – | – | – | – | – | – | – | – | – |
| OS9 (Arabidopsis thaliana) (protein) MRGSHHHHHHGMASMTGGQQMGRDLYDDDDKSRLQIFPAHLVGTFSRNNREPKYKIEFLPEDSPFHPGDNLESMVMLDKHGNRFLCYLPKEEKATSGWTSSQQNISTVMMETQQLVKLKTPDELLQPLSEKCLFRQEGWWSYEFCHQKYVRQLHVEDENKIVQEFFLGTFDPEATAAFNQTVSDASTDASQRYHSHVYTNGTTCDLTGSPREVEVRFVCAETRAMVTSITELSTCKYALTVQCPTLCKHPLFQLEKPVSHTIHCNAIPVEEDATRNKEEQAVDESPKMIADS | – | – | – | – | – | – | – | – | – | – | – | -0.542 | – | – | – | – | -0.3 | – | -0.078 | – | – | – | – | – | -0.5 | – | – | – | 1.98 | 0.258 | -0.144 | 0.094 | 0.127 | 0.473 | 0.462 | 0.474 | 6.74 | -0.384 | 1.47 | -1.01 |
